In PubChem BioAssay (EPA / NIEHS) one finds outcome and AC50 data, which are given here for six compounds.

The nature of test [1]: ATG_CRE_CIS: Attagene CIS-FACTORIAL HepG2 Assay for human cAMP Responsive Element (CRE) binding protein 3 (AID 2282926). To be noted: HepG2 CRE cis-reporter, Attagene multiplexed mRNA; actives raise or lower the signal. In a few lines: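 Endogenous transcription factor activity read via CRE-regulated reporter transcripts in transfected HepG2 cells. After 24 h exposure, RNA was reverse-transcribed, amplified, fluorescently labelled and sized by capillary electrophoresis; gain or loss fitted against DMSO.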

In test [2] the target is CCAAT/enhancer-binding protein beta (Homo sapiens) (UniProt P17676). Kind of test: ATG_C_EBP_CIS: Attagene CIS-FACTORIAL HepG2 Assay for human CCAAT/Enhancer Binding Protein (C/EBP) beta (AID 2282927). The conditions noted are these: HepG2 Attagene cis-factorial transcription factor reporter; actives raise or lower the signal. The gist of the method:
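Endogenous transcription factor activity in human liver HepG2 cells is inferred from induction of a CEBPB-linked reporter mRNA. Exposure lasts 24 h; activity is fitted in both directions relative to DMSO.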

The nature of test [3]: ATG_CMV_CIS: Attagene CIS-FACTORIAL HepG2 Assay for human CMV (Internal Marker) (AID 2282928).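 Further: endpoint acts as a background internal control marker rather than a target.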 The conditions noted are these: HepG2 CMV promoter reporter, transcription factor profiling; actives raise or lower the signal. The gist of the method:
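24 h chemical treatment, HepG2 with transient multi-reporter transfection; RNA → oligo(dT) RT → PCR → 6-FAM extension → HpaI digest → CE fluorescence. Bidirectional fit, DMSO negative control.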

A short description of test [4]: ATG_DR4_LXR_CIS: Attagene CIS-FACTORIAL HepG2 Assay for human Liver X Receptor (LXR), DR4 submotif (AID 2282929). The conditions noted are these: HepG2 Attagene DR4 cis-reporter, mRNA transcription; actives raise or lower the signal. In a few lines:
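Endogenous factor activity at a DR4 cis-element is read as reporter mRNA in transiently transfected HepG2 cells. Exposure lasts 24 h; transcripts are amplified, fluorescently labelled and sized by capillary electrophoresis, with DMSO as baseline.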

Test [5] addresses Aryl hydrocarbon receptor (Homo sapiens) (UniProt P35869). Description: ATG_Ahr_CIS: Attagene CIS-FACTORIAL HepG2 Assay for human Aryl Hydrocarbon Receptor (Ahr) (AID 2282930). To be noted: HepG2 AhR cis-factorial reporter transcription; actives raise or lower the signal. The gist of the method: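 Transient MRTU transfection of HepG2 → 24 h compound exposure → total RNA, oligo(dT) RT → PCR, 6-FAM extension, HpaI cut → CE fluorescence. DMSO = baseline; bidirectional curve fit.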

Test [6] can be described thus: ATG_AP_1_CIS: Attagene CIS-FACTORIAL HepG2 Assay for human Activator Protein 1 (AP-1) (AID 2282931). The conditions noted are these: HepG2 Attagene cis-factorial AP-1 reporter mRNA; actives raise or lower the signal. The gist of the method:
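Fluorescence of labelled PCR fragments separated by capillary electrophoresis gives reporter mRNA levels. HepG2 with transfected cis-regulated reporter units, 24 h exposure; DMSO serves as baseline for bidirectional curve fits.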

A short description of test [7]: ATG_AP_2_CIS: Attagene CIS-FACTORIAL HepG2 Assay for human Activator Protein 2 (AP-2) (AID 2282932). To be noted: HepG2 AP-2 cis-reporter, Attagene transcription factor profiling; actives raise or lower the signal. In a few lines:
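Endogenous transcription factor activity is reported through transfected multiplex reporter constructs in HepG2, after 24 h of compound exposure. Transcripts were quantified by RT-PCR and capillary electrophoresis of fluorescent fragments. Bidirectional fit against DMSO.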

Test [8] in a line: ATG_BRE_CIS: Attagene CIS-FACTORIAL HepG2 Assay for human Bone Morphogenetic Protein (BMP) Response Element (BRE) (AID 2282933). To be noted: HepG2 BMP response element reporter, Attagene transcription factor profiling; actives raise or lower the signal. In a few lines: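 Endogenous transcription factor activity at a BMP response element was monitored in transfected HepG2 cells 24 h after dosing. Fluorescent RT-PCR products were resolved by capillary electrophoresis, and activity was fitted in both directions versus DMSO.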

The target in test [9] is Retinoic acid receptor alpha (Homo sapiens) (UniProt P10276). Kind of test: ATG_DR5_RAR_CIS: Attagene CIS-FACTORIAL HepG2 Assay for human Retinoic Acid Receptor Alpha (RARE), DR5 submotif (AID 2282934).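 On AC50: reporter responds to endogenous RAR alpha beta and gamma in HepG2 not RARA alone.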 The conditions noted are these: HepG2 Attagene cis-factorial RARE DR5 reporter, mRNA; actives raise or lower the signal. The gist of the method: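 Transient MRTU transfection of HepG2; 24 h compound treatment; TriZol RNA, oligo(dT) RT, PCR, FAM labelling, capillary electrophoresis. Bidirectional fit vs DMSO. Endogenous TF activity at DR5 RARE.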
Retinoic acid receptor alpha (Homo sapiens), sequence (P10276 whole entry, looked up): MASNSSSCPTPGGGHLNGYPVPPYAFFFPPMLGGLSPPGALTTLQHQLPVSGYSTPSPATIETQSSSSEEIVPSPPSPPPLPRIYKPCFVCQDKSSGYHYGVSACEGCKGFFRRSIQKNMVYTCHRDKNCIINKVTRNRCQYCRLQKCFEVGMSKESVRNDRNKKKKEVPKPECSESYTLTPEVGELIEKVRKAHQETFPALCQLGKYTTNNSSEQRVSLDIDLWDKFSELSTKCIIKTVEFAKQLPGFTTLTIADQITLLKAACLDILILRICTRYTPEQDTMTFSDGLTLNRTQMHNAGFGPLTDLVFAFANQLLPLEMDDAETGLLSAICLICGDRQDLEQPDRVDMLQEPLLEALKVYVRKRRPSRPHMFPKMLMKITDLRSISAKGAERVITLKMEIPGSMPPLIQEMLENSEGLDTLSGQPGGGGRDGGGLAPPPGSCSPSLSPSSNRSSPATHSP

Test [10] addresses Transcription factor E2F1 (Homo sapiens) (UniProt Q01094). Description: ATG_E2F_CIS: Attagene CIS-FACTORIAL HepG2 Assay for human E2F Transcription Factor 1 (AID 2282935). The conditions noted are these: HepG2 Attagene cis-reporter, E2F reporter RNA transcripts; actives raise or lower the signal. The gist of the method:
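Gain or loss of reporter transcript, fitted against DMSO, reflects E2F1-driven transcription. Transiently transfected HepG2 dosed 24 h before RNA isolation. Quantified by fluorescent RT-PCR products separated by capillary electrophoresis.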

Test [11] can be described thus: ATG_E_Box_CIS: Attagene CIS-FACTORIAL HepG2 Assay for human Enhancer Box (E-box) (AID 2282936). The conditions noted are these: HepG2 E-box cis-reporter transcription, actives raise or lower the signal. In a few lines: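 E-box-driven reporter transcripts measured in transiently transfected HepG2 after 24 h exposure: RNA reverse-transcribed, PCR-amplified, fluorescently labelled, digested and resolved by capillary electrophoresis. Gain or loss relative to DMSO.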

Test [12] can be described thus: ATG_M_61_CIS: Attagene CIS-FACTORIAL HepG2 Assay for M61 Transcription Factor (Internal Marker) (AID 2282937). To be noted: HepG2 Attagene CIS-FACTORIAL M61 internal marker reporter; actives raise or lower the signal. The gist of the method:
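This endpoint serves as an internal background control within a multiplexed HepG2 cis-reporter panel. Cells are exposed for 24 h; reporter mRNA is amplified, fluorescently labelled and sized by capillary electrophoresis, with DMSO as negative control.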

Test [13] can be described thus: ATG_EGR_CIS: Attagene CIS-FACTORIAL HepG2 Assay for human Early Growth Response 1 (EGR1) (AID 2282938). The conditions noted are these: HepG2 Attagene CIS-FACTORIAL EGR reporter mRNA; actives raise or lower the signal. In a few lines:
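HepG2, transient MRTU transfection (cis promoters), 24 h compound. RNA → RT (oligo-dT) → PCR → 6-FAM labelling → HpaI cut → CE fluorescence. Bidirectional fit, DMSO baseline.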

A short description of test [14]: ATG_M_19_CIS: Attagene CIS-FACTORIAL HepG2 Assay for M19 Transcription Factor (Internal Marker) (AID 2282939). The conditions noted are these: HepG2 Attagene CIS-FACTORIAL M19 internal marker reporter; actives raise or lower the signal. The gist of the method: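 Background-control endpoint from a multiplexed HepG2 reporter panel. Cells carrying cis-regulated reporter constructs are treated 24 h, then reporter transcripts are amplified, fluorescently labelled and sized by capillary electrophoresis. DMSO defines baseline.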

Test [15] is described as follows: ATG_ERE_CIS: Attagene CIS-FACTORIAL HepG2 Assay for Estrogen Response Element (ERE) (AID 2282940). To be noted: HepG2 ERE cis-reporter, Attagene RNA transcript; actives raise or lower the signal. The gist of the method:
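Cells used were human hepatoma HepG2, transfected with multiple reporter transcription units under cis-regulatory promoters. Reporter mRNA, read 24 h post-dosing via fluorescent RT-PCR products on capillary electrophoresis, was fitted bidirectionally relative to DMSO.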

Test [16] is described as follows: ATG_Ets_CIS: Attagene CIS-FACTORIAL HepG2 Assay for human Erythroblast Transformation Specific (ETS) (AID 2282941). To be noted: HepG2 ETS cis-reporter transcription, actives raise or lower the signal. In a few lines: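 Cis-regulated reporter mRNA induction in HepG2 (transient transfection), 24 h exposure, RT-PCR plus capillary electrophoresis detection; DMSO serves as negative control and baseline.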

The target of test [17] is Hepatocyte nuclear factor 3-beta (Homo sapiens) (UniProt Q9Y261). Kind of test: ATG_FoxA2_CIS: Attagene CIS-FACTORIAL HepG2 Assay for human Forkhead box A2 (FOXA2) (AID 2282942). The conditions noted are these: HepG2 cis-reporter transcription factor activity, 24 h; actives raise or lower the signal. In a few lines: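 Cells: HepG2, transient multiplex reporter transfection. Exposure 24 h. Detection: reporter-specific RT-PCR, fluorescent labelling, restriction digest, capillary electrophoresis. Analysis: bidirectional curve fit, DMSO as negative control.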
Hepatocyte nuclear factor 3-beta (Homo sapiens), sequence (Q9Y261 whole entry, looked up): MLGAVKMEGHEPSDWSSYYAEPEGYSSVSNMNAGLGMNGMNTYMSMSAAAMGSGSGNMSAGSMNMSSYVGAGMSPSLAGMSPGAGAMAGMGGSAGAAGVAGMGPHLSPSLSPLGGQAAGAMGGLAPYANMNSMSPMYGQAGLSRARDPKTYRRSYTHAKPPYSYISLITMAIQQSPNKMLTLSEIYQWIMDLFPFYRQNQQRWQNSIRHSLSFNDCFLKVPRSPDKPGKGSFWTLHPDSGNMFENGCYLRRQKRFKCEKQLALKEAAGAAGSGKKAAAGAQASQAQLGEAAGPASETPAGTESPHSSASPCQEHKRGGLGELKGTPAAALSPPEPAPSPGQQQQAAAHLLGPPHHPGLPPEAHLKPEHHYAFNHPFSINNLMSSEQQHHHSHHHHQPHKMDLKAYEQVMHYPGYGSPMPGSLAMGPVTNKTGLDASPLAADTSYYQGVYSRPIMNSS

The nature of test [18]: ATG_FoxO_CIS: Attagene CIS-FACTORIAL HepG2 Assay for human Forkhead box O (FoxO) (AID 2282943). The conditions noted are these: HepG2 Attagene cis-reporter, FoxO element, mRNA; actives raise or lower the signal. The gist of the method:
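HepG2, transient MRTU transfection (cis element, endogenous TFs). Dose 24 h. TriZol RNA → oligo(dT) RT → PCR → 6-FAM primer extension → HpaI cut → CE. Gain/loss vs DMSO.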

A short description of test [19]: ATG_GATA_CIS: Attagene CIS-FACTORIAL HepG2 Assay for human GATA Binding Protein (AID 2282944). To be noted: HepG2 GATA cis-element reporter, Attagene multiplex mRNA; actives raise or lower the signal. In a few lines:
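Endogenous transcription factor activity was captured through cis-promoter-driven reporters in transfected HepG2 cells. After 24 h exposure, reporter transcripts were quantified by RT-PCR with fluorescent capillary electrophoresis, and responses fitted both directions against DMSO.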

Test [20] in a line: ATG_GLI_CIS: Attagene CIS-FACTORIAL HepG2 Assay for human Zinc Finger Protein GLI1 (AID 2282945). The conditions noted are these: HepG2, Attagene cis-factorial reporter mRNA, GLI element; actives raise or lower the signal. The gist of the method:
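Bidirectional curve fits relative to DMSO, using reporter mRNA levels from RT-PCR plus capillary electrophoresis. Cells were HepG2 transiently carrying cis-regulated reporter constructs, harvested 24 h after dosing.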

Broadly, the AC50 is the midpoint of the concentration-response curve, whichever way the signal moves.

Calls of active or inactive are those of the source. How the source made its calls: active means hit-call score of the fitted dose curve at least 0.9, where 1 is the maximum; inactive means score below 0.9.

CCAAT/enhancer-binding protein beta (Homo sapiens), sequence (P17676 whole entry, looked up): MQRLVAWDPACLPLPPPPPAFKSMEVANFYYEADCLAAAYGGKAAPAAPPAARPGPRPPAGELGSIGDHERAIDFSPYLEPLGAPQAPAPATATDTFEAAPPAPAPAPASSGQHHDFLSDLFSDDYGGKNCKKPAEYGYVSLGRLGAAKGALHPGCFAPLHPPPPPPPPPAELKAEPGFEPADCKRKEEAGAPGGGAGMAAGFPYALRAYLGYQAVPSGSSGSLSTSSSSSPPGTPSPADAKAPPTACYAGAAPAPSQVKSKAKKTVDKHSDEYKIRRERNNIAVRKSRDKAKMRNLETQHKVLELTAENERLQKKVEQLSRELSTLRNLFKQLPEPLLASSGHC
Transcription factor E2F1 (Homo sapiens), sequence (Q01094 whole entry, looked up): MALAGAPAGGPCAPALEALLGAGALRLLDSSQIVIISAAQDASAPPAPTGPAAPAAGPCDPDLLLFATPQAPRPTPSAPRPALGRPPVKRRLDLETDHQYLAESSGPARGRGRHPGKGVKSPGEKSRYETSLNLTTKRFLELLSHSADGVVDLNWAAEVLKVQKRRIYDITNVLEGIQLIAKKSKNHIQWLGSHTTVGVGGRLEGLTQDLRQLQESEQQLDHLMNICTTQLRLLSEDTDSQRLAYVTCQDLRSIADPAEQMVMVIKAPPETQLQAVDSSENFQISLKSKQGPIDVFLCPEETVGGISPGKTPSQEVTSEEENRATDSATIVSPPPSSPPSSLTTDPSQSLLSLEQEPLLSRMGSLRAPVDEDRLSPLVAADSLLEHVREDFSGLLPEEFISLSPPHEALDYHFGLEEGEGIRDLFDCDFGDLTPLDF
Aryl hydrocarbon receptor (Homo sapiens), sequence (P35869 whole entry, looked up): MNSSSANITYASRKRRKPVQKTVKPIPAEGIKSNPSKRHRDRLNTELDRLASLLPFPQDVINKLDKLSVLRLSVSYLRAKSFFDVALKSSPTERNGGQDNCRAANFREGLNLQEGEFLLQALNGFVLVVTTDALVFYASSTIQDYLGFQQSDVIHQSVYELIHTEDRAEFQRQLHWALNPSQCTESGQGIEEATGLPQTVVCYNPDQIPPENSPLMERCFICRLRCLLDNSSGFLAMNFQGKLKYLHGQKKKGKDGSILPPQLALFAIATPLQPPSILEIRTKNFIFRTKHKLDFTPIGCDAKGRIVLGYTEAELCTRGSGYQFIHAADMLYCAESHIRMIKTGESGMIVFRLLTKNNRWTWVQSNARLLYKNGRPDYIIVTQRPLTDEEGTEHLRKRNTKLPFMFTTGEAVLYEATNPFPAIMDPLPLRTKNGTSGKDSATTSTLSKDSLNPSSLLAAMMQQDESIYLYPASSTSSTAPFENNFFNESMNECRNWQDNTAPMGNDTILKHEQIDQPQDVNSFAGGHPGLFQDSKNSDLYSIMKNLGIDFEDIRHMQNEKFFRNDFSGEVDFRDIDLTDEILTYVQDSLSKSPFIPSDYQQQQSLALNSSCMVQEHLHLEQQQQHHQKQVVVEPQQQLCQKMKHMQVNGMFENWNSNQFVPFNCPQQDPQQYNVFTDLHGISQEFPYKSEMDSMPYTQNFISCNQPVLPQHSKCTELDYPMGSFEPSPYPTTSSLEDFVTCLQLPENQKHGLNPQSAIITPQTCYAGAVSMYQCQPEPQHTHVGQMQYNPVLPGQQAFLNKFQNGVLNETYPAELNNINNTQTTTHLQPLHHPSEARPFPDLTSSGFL

For the compound `CCCCCCCC/C=C\CCCCCCCC(=O)O`, the outcome in [1], in test [2], in test [3], in [5], in [7] and in [8] was inactive. Moreover, the outcome in [10], in test [11], in test [12], in [13], in test [14] and in test [15] was inactive. Moreover, the result in test [16], in test [17], in test [18], in test [19] and in [20] was inactive. Also, the AC50 in [4] is 48.7 µM (active); in test [6], 137 µM (active); in test [9], 85.9 µM (active).
Regarding `O=S(=O)(O)c1ccccc1C=Cc1ccc(-c2ccc(C=Cc3ccccc3S(=O)(=O)O)cc2)cc1`, the result in test [1], in test [2], in test [3], in test [4], in [5] and in [6] was inactive. For the same compound, the call in [7], in test [9], in test [10], in [12], in test [13] and in test [14] was inactive. Also, the compound was classed as inactive in test [15], in test [16], in test [17], in [18], in test [19] and in test [20]. Further, the figures for the AC50 in [8] and in test [11] were 39.6 µM (active) and 40.6 µM (active), respectively.
As for `CC(C)(C)c1n[nH]c(=O)n(N)c1=O`, the outcome in [1], in test [2], in test [3], in [4], in test [5] and in test [6] was inactive. Moreover, the compound was classed as inactive in test [7], in test [8], in test [9], in test [10], in test [11] and in test [12]. For the same compound, the result in [13], in test [14], in test [15], in [16], in test [17] and in [18] was inactive. In addition, the outcome in test [19] and in test [20] was inactive.
Regarding `O=C(c1ccccc1)c1ccc(O)c(O)c1O`, the compound was classed as inactive in test [1], in test [2], in [3], in test [4], in test [6] and in test [7]. Also, the result in [8], in test [9], in test [10], in [11], in test [12] and in test [13] was inactive. Besides, the call in [14], in [16], in [18], in [19] and in [20] was inactive. Moreover, the AC50 is 84.4 µM (active) in [5] and 27 µM (active) in test [15].
In the case of `COc1cc(NC(=O)CC(C)=O)c(OC)cc1Cl`, the outcome in test [1], in test [2], in test [3], in [4], in test [6] and in test [7] was inactive. Also, the compound was classed as inactive in [8], in [9], in [10], in test [11], in test [12] and in test [13]. The compound was called inactive in test [14], in test [15], in [16], in test [17], in test [18] and in test [19]. Moreover, in [20], the outcome was inactive. In test [5], the AC50 is 40.1 µM (active).
With `CCOC(=O)CC(C(C)=O)C(C)=O`, the outcome in test [1], in test [2], in test [3], in test [4], in test [5] and in test [6] was inactive. In addition, the compound was classed as inactive in test [7], in [8], in test [9], in [10], in test [11] and in test [12]. Further, the call in test [13], in test [14], in [15], in test [16], in test [18] and in test [19] was inactive. Further, the compound was called inactive in test [20].
